The inhibition is the relative decrease from the control value, in per cent.

Values without a mark were called inactive. Active and inactive are the calls of the source.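 How the source made its calls, unless noted: active means inhibition above 50%; inactive means the rest.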

The first assay can be described thus: antimalarial activity against Dd2 strain (AID 2302;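 active means growth inhibition above 50% at the single 2 µM test dose, taken to imply half-maximal potency below 2 µM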;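 further: 0% = DMSO untreated growth and 100% = chloroquine plus artemisinin killed control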). The settings on record: P. falciparum Dd2 in RBCs, LDH growth readout, 72 h; at 2 µM; hits give high values.
Take `CN1CCCN(Cc2ccc(-c3cccc(NC(=O)c4ccc(C#N)cc4)c3)cc2)CC1`: the growth inhibition is 26%.
The same measure, in the same setting: under `COc1ccc(C2CCN(C#N)C2)cc1OC1CCCC1` (stereo not given) stands 97% (active); under `COc1cc2nc(N3CCN(C(=O)c4cccc(I)c4)CC3)nc(N)c2cc1OC`, 26%.
As for `CN(CCNCc1ccc(-c2cccc(-c3nc4ccccc4[nH]3)c2)cc1)S(C)(=O)=O`, the growth inhibition is 29%.
Same read-out and setting: under `COc1cccc2c(C)cc(NCc3ccc(Cl)cc3)nc12` stands 5%; under `CCOC(=O)c1[nH]c(-c2cccnc2)nc1NC(=S)NCc1ccccc1`, 100% (active); under `CCOC(=O)c1cnc2c(OC)cc(OC)c(Cl)c2c1Nc1ccccc1`, 100% (active).
As for `FC(F)(F)c1ccc2nc(-c3ccc(-c4ccc(CNCC5CCCO5)cc4)s3)[nH]c2c1` (stereo not given), the growth inhibition was 98% (active).
Consider `CCCCOP(=O)(OCCCC)C(=Cc1ccc(O)c2ccccc12)P(=O)(OCCCC)OCCCC`, for which the growth inhibition is 64% (active).
`Cc1cc2c3c(N)nc(N)nc3ccc2n1C(C)C`: the growth inhibition was 0%.
The same measure, in the same setting: under `CN1CCN(CC(=O)Nc2ccc(-c3cccc(-c4nc5ccc(F)cc5[nH]4)c3)cc2)CC1` stands 100% (active).
Still for that read-out and setting: under `CCN1CCC(N(Cc2ccc(-c3ccc(C(F)(F)F)cc3)cc2)C(=O)Cn2c(CCc3cccc(F)c3F)cc(=O)c3cn(C)nc32)CC1` stands 87% (active).
On to `O=C(Nc1ccc(N2CCN(c3ncccc3C(F)(F)F)CC2)nc1)c1cccs1`, for which the growth inhibition is 40%.
On the same count and under the same terms, the value for `COCCn1c(-c2cccc(Cl)c2)nn(-c2ccc([N+](=O)[O-])cc2C#N)c1=S` was 100% (active); that for `O=S(=O)(NCCN1CCCC1)c1cccc(-c2ccc(CNCc3ccccc3)cc2)c1` was 41%.
Same read-out and setting: under `COc1cccc(NC(=O)[C@H](C(C)C)n2c(=O)[nH]c3ccccc3c2=O)c1` stands 100% (active); under `C=CCN1Cc2c(O)cccc2C(c2ccc(O)c(O)c2)C1` (stereo not given), 6%; under `COc1cc(C(C)C)ccc1N1CCN(CCCCNC(=O)c2ccc(NC(=O)c3ccc(Cl)cc3)cc2)CC1`, 81% (active).
As to `CCCNS(=O)(=O)c1ccc(NC(=O)C(C)Oc2ccc([N+](=O)[O-])cc2)cc1` (stereo not given), the growth inhibition is 37%.
The same measure, in the same setting: the value for `CC(C)CN1CCCN(Cc2cccc(NC(=O)c3ccc(Cl)c(Cl)c3)c2)CC1` was 9%; that for `COc1ccccc1C(=O)N1CCN(Cc2cccs2)CC1` was 1%.
Same read-out and setting: the value for `Cc1ccc(CNC(=O)[C@H](CC(C)C)Nc2cc(C)nc(NCc3ccccc3C)n2)cc1` was 35%; that for `CCC[C@]1(C)CSc2ccccc2[C@@H](c2ccccc2)N1` was 2%; that for `COc1ccc(-c2cccc(NC(=O)c3cccc(Cl)c3)c2)cc1CNC(C)C` was 8%.
For `CCn1c(Sc2ccc(C#N)c([N+](=O)[O-])c2)nnc1-c1cc(OC)cc(OC)c1`, the growth inhibition was 82% (active).
On to `CC1(C)N=C(N)N=C(N)N1OCCSCCON1C(N)=NC(N)=NC1(C)C`, for which the growth inhibition was 81% (active).
The same measure, in the same setting: under `Cc1ccc(S(=O)(=O)N2CCN(C(=O)c3cc(-c4ccccc4)n[nH]3)CC2)cc1` stands 88% (active); under `CN(C)CCNCc1ccc(-c2cccc(-c3nc4ccccc4[nH]3)c2)cc1`, 63% (active).
On the same count and under the same terms, under `COc1cc(NC(=O)c2c(-c3c(F)cccc3Cl)noc2C)c(OC)cc1Cl` stands 17%.
With `Cc1occc1C(=O)Nc1nc(-c2ccccn2)nc2ccsc12`, the growth inhibition was 98% (active).
On the same count and under the same terms, under `COc1ccc(NCCCNc2ccnc3ccccc23)cc1` stands 17%.
Still for that read-out and setting: under `c1ccc(CN2CCN(c3cc(-c4cncc(-c5ccccc5)c4)nc(-c4ccccc4)n3)CC2)cc1` stands 12%; under `O=C(Nc1ccccc1)c1ccc(-c2cc3ccncc3cc2OC2CCNCC2)s1`, 8%.
For the molecule `Cc1nc2nc(N)nc(N)c2c(C)c1Cc1c(Cl)cccc1Cl`, the growth inhibition was 5%.
`O=C(/C=C/c1ccc(Cl)c(Cl)c1)NCCCCCN1CCC(CCNC(=O)Cc2ccc(Cl)cc2)CC1`: the growth inhibition was 0%.
Consider `Cc1c(F)cc(C(=O)NC2CC2)cc1-c1ccc2c(cnn2S(=O)(=O)c2ccc(Cl)s2)c1`, for which the growth inhibition is 50% (active).
On the same count and under the same terms, under `Cc1cccc2[nH]c(-c3ccc(-c4ccc(CN5CCC(C(N)=O)CC5)cc4)cc3)nc12` stands 32%; under `CC(Cc1ccc(NC(=O)c2ccc(CNCCCCc3ccccc3)cc2)cc1)NCCc1cccc(Cl)c1` (stereo not given), 96% (active).
As for `NC1=NC(c2ccccc2)(c2ccccc2)C(=O)N1CCCCc1ccccn1`, the growth inhibition is 56% (active).
Still for that read-out and setting: under `OCC(c1ccccc1)n1c(COc2ccc(Cl)cc2)nc2c(OCCCN3CCCCC3)cccc21` (stereo not given) stands 68% (active).

Another assay is described as follows: human hepatoma cell viability loss – ATP luminescence, cytotoxicity control for P. falciparum antimalarial project, primary screen (AID 2303).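 Further: 0% = DMSO wells and 100% = digitonin-killed cells.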 The settings on record: HepG2 viability, 24-48 h, at 10 µM, hits give high values.
As for `CN1CCCN(Cc2ccc(-c3cccc(NC(=O)c4ccc(C#N)cc4)c3)cc2)CC1`, the inhibition was 29%.
Still for that read-out and setting: under `COc1ccc(C2CCN(C#N)C2)cc1OC1CCCC1` (stereo not given) stands 9%.
For the molecule `COc1cc2nc(N3CCN(C(=O)c4cccc(I)c4)CC3)nc(N)c2cc1OC`, the inhibition is 11%.
The same measure, in the same setting: under `CN(CCNCc1ccc(-c2cccc(-c3nc4ccccc4[nH]3)c2)cc1)S(C)(=O)=O` stands 9%; under `COc1cccc2c(C)cc(NCc3ccc(Cl)cc3)nc12`, 7%.
Still for that read-out and setting: the value for `CCOC(=O)c1[nH]c(-c2cccnc2)nc1NC(=S)NCc1ccccc1` was 10%; that for `CCOC(=O)c1cnc2c(OC)cc(OC)c(Cl)c2c1Nc1ccccc1` was 13%; that for `FC(F)(F)c1ccc2nc(-c3ccc(-c4ccc(CNCC5CCCO5)cc4)s3)[nH]c2c1` (stereo not given) was 47%.
For `CCCCOP(=O)(OCCCC)C(=Cc1ccc(O)c2ccccc12)P(=O)(OCCCC)OCCCC`, the inhibition is 1%.
As to `Cc1cc2c3c(N)nc(N)nc3ccc2n1C(C)C`, the inhibition is 70% (active).
Take `CN1CCN(CC(=O)Nc2ccc(-c3cccc(-c4nc5ccc(F)cc5[nH]4)c3)cc2)CC1`: the inhibition is 18%.
Consider `CCN1CCC(N(Cc2ccc(-c3ccc(C(F)(F)F)cc3)cc2)C(=O)Cn2c(CCc3cccc(F)c3F)cc(=O)c3cn(C)nc32)CC1`, for which the inhibition is 27%.
For `O=C(Nc1ccc(N2CCN(c3ncccc3C(F)(F)F)CC2)nc1)c1cccs1`, the inhibition is 7%.
On the same count and under the same terms, the value for `COCCn1c(-c2cccc(Cl)c2)nn(-c2ccc([N+](=O)[O-])cc2C#N)c1=S` was 7%; that for `O=S(=O)(NCCN1CCCC1)c1cccc(-c2ccc(CNCc3ccccc3)cc2)c1` was 54% (active); that for `COc1cccc(NC(=O)[C@H](C(C)C)n2c(=O)[nH]c3ccccc3c2=O)c1` was -1%.
The same measure, in the same setting: under `C=CCN1Cc2c(O)cccc2C(c2ccc(O)c(O)c2)C1` (stereo not given) stands -5%; under `COc1cc(C(C)C)ccc1N1CCN(CCCCNC(=O)c2ccc(NC(=O)c3ccc(Cl)cc3)cc2)CC1`, 25%; under `CCCNS(=O)(=O)c1ccc(NC(=O)C(C)Oc2ccc([N+](=O)[O-])cc2)cc1` (stereo not given), 3%.
In the case of `CC(C)CN1CCCN(Cc2cccc(NC(=O)c3ccc(Cl)c(Cl)c3)c2)CC1`, the inhibition was 10%.
Still for that read-out and setting: the value for `COc1ccccc1C(=O)N1CCN(Cc2cccs2)CC1` was 87% (active); that for `Cc1ccc(CNC(=O)[C@H](CC(C)C)Nc2cc(C)nc(NCc3ccccc3C)n2)cc1` was 3%; that for `CCC[C@]1(C)CSc2ccccc2[C@@H](c2ccccc2)N1` was 60% (active).
Same read-out and setting: the value for `COc1ccc(-c2cccc(NC(=O)c3cccc(Cl)c3)c2)cc1CNC(C)C` was 15%; that for `CCn1c(Sc2ccc(C#N)c([N+](=O)[O-])c2)nnc1-c1cc(OC)cc(OC)c1` was 7%; that for `CC1(C)N=C(N)N=C(N)N1OCCSCCON1C(N)=NC(N)=NC1(C)C` was 34%.
Take `Cc1ccc(S(=O)(=O)N2CCN(C(=O)c3cc(-c4ccccc4)n[nH]3)CC2)cc1`: the inhibition was -8%.
As to `CN(C)CCNCc1ccc(-c2cccc(-c3nc4ccccc4[nH]3)c2)cc1`, the inhibition was 31%.
On to `COc1cc(NC(=O)c2c(-c3c(F)cccc3Cl)noc2C)c(OC)cc1Cl`, for which the inhibition was -12%.
Still for that read-out and setting: the value for `Cc1occc1C(=O)Nc1nc(-c2ccccn2)nc2ccsc12` was 68% (active); that for `COc1ccc(NCCCNc2ccnc3ccccc23)cc1` was 34%; that for `c1ccc(CN2CCN(c3cc(-c4cncc(-c5ccccc5)c4)nc(-c4ccccc4)n3)CC2)cc1` was 9%.
Regarding `O=C(Nc1ccccc1)c1ccc(-c2cc3ccncc3cc2OC2CCNCC2)s1`, the inhibition was -1%.
On to `Cc1nc2nc(N)nc(N)c2c(C)c1Cc1c(Cl)cccc1Cl`, for which the inhibition was 7%.
For the molecule `O=C(/C=C/c1ccc(Cl)c(Cl)c1)NCCCCCN1CCC(CCNC(=O)Cc2ccc(Cl)cc2)CC1`, the inhibition was 45%.
Regarding `Cc1c(F)cc(C(=O)NC2CC2)cc1-c1ccc2c(cnn2S(=O)(=O)c2ccc(Cl)s2)c1`, the inhibition is 24%.
For the molecule `Cc1cccc2[nH]c(-c3ccc(-c4ccc(CN5CCC(C(N)=O)CC5)cc4)cc3)nc12`, the inhibition is 8%.
Take `CC(Cc1ccc(NC(=O)c2ccc(CNCCCCc3ccccc3)cc2)cc1)NCCc1cccc(Cl)c1` (stereo not given): the inhibition is 100% (active).
Same read-out and setting: the value for `NC1=NC(c2ccccc2)(c2ccccc2)C(=O)N1CCCCc1ccccn1` was 10%.
For `OCC(c1ccccc1)n1c(COc2ccc(Cl)cc2)nc2c(OCCCN3CCCCC3)cccc21` (stereo not given), the inhibition was 6%.

Source of the values: PubChem BioAssay.
